# Measured values: PubChem BioAssay (EPA / NIEHS)
# Calls of active or inactive are those of the source. Rule for the calls: active = hit-call score of the fitted dose curve at least 0.9, where 1 is the maximum; inactive = score below 0.9.
# Experiment: CEETOX_H295R_DOC_noMTC: CeeTox H295R High-throughput Steroidogenesis Assay for DOC, maximum tolerated concentration (MTC) filtered results only (AID 2283918)
# Details: actives raise or lower the signal
# Method in brief: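 11-Deoxycorticosterone secreted by human adrenal H295R cells quantified by HPLC-MS/MS after 48 h chemical exposure (0.1% DMSO), following 48 h 10 uM forskolin prestimulation. Concentrations not filtered by MTT-derived MTC; bidirectional fitting.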
Compound,outcome,AC50
O=C(O)c1ccccc1C(=O)OCc1ccccc1,inactive,
CC(C)(O)c1ccc(CNC(=O)c2cccnc2Oc2ccc3nonc3c2)cc1,,0.0934 µM (active)
c1ccc(C[n+]2cccc3ccccc32)cc1,inactive,
CC/C(=C(/CC)c1ccc(O)cc1)c1ccc(O)cc1,,84.6 µM (active)

# Experiment: CEETOX_H295R_ESTRADIOL_noMTC: CeeTox H295R High-throughput Steroidogenesis Assay for Estradiol, maximum tolerated concentration (MTC) filtered results only (AID 2283919)
# Details: actives raise or lower the signal
# Method in brief: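 Readout: dansyl-derivatized estradiol quantified by LC-MS/MS in medium from H295R cells dosed 48 h (0.1% DMSO) following 48 h forskolin (10 uM) prestimulation. Gain or loss of signal fitted against DMSO; no MTC filtering applied.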
Compound,AC50,outcome
CC(C)(O)c1ccc(CNC(=O)c2cccnc2Oc2ccc3nonc3c2)cc1,0.0671 µM (active),
c1ccc(C[n+]2cccc3ccccc32)cc1,,inactive
CCCCCc1ccc(N)cc1,,inactive

# Experiment: CEETOX_H295R_PROG_noMTC: CeeTox H295R High-throughput Steroidogenesis Assay for Progesterone (PROG), maximum tolerated concentration (MTC) filtered results only (AID 2283920)
# Details: actives raise or lower the signal
# Description: CEETOX_H295R is a cell-based, multiplexed-readout assay that uses H295R, a human adrenal gland cell line, with measurements taken at 48 hours after chemical dosing in a 96-well plate.CEETOX_H295R_PROG_noMTC is one of 12 assay component(s) measured or calculated from the CEETOX_H295R assay (11 hormones and 1 viability assay). It is designed to make measurements of hormone induction, a form of inducible reporter, as detected with absorbance signals by HPLC-MS-MS technology. The concentrations for these components have not been pre-filtered for the maximum tolerated concentration (MTC) based on the MTT assay (_noMTC).Data from the assay component CEETOX_H295R_PROG_noMTC was analyzed into 1 assay endpoint. This assay endpoint, CEETOX_H295R_PROG_noMTC, was analyzed with bidirectional fitting relative to DMSO as the negative control and baseline of activity. Using a type of inducible reporter, gain or loss-of-signal activity using HPLC-MS-MS was used to understand synthesis of Progesterone in H295R cell line at 48hr of chemical exposure, without filtering concentrations for maximum tolerated concentration (MTC). To generalize the intended target to other relatable targets, this assay endpoint is annotated to the steroid hormone intended target family, where the subfamily is progestagens.
# Cell culture and media preparation procedures were conducted in accordance with OECD Test No. 456 guidelines, with minor modifications. H295R cells (ATCC CRL-2128) were expanded for 5 passages and frozen in batches in liquid nitrogen. Prior to the steroidogenesis assay, H295R cells were thawed and passed at least 4 times. The maximum passage was 10. Cells were maintained in a 1:1 mixture of DMEM/F12 supplemented with 5ml/L ITS+ Premix (BD Bioscience) and 12.5 ml/L Nu-Serum (BD Bioscience). After seeding cells into 96-well plates at 50-60% confluency, cells were allowed to adhere overnight. Prior to chemical testing, culture medium was replaced with 175 uL medium containing 10 uM forskolin to stimulate steroidogenesis for 48 hours. Following prestimulation, forskolin medium was replaced with medium containing test chemical solubilized in DMSO (ensuring a final concentration of 0.1% DMSO). Test chemicals were incubated for 48 hours, then the medium was removed and split into 2 vials containing approximately 75uL each, and stored at -80 C prior to hormone analysis. For steroid quantification, media samples were shipped to OpAns, LLC (Durham, NC) on dry ice, and samples were thawed to room temperature prior to liquid-liquid extraction. Steroid hormones were extracted from media samples using methyl tertbutyl ether (MTBE). An extra derivatization with dansyl chloride was included for estrogen (estrone and estradiol) detection only. Steroid hormones were separated by HPLC, eluted using a reverse phase C18 gradient with electrospray positive ionization, followed by quantification by tandem mass spectrometry (MS/MS). Data were acquired on a MassHunter Workstation Acquisition version B03.01 (Agilent Technologies, Inc.) and processed using MassHunter Quantitative Analysis for QQQ. Accuracy was determined for each hormone analyte from 3 standards to determine upper and lower limits of quantification (ULOQ and LLOQ, respectively) using a 7-point standard curve. Precision and accuracy of the extraction and quantification methods were calculated as the percent relative standard deviation (%RSD) of the spiked standards and percent spiked standard recovered, respectively. The goal was to achieve 100% accuracy (i.e., recover all spiked-in standard at quantification with minimal loss during run time) and good precision (i.e., have %RSD <15% to ensure reproducibility). Test medium was removed following chemical exposure, and cell viability was evaluated in the same wells by MTT. MTT procedures were as follows: after removal of test medium, 500 uL of 0.5 mg/ml of 3-[4,5-dimethylthiazol-2-y]2,5-diphenyltetrazoliumbromide solution was added to the cells. […]
Compound,outcome,AC50
O=C(O)c1ccccc1C(=O)OCc1ccccc1,inactive,
CCCCCCCCOc1ccc(C(=O)c2ccccc2)c(O)c1,,30.1 µM (active)
CC(C)(O)c1ccc(CNC(=O)c2cccnc2Oc2ccc3nonc3c2)cc1,inactive,
c1ccc(C[n+]2cccc3ccccc32)cc1,inactive,
CC/C(=C(/CC)c1ccc(O)cc1)c1ccc(O)cc1,inactive,
CCCCCc1ccc(N)cc1,,13.9 µM (active)
